# Assay outcomes deposited in PubChem by several laboratories.
# PRMT1 inh: blocks human protein arginine methyltransferase 1; Q99873; inhibition, % at 2.79 µM; actives 1.3% (n = 370,000); AID 652257; recombinant PRMT1, activity-based probe fluorescence polarization;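 active means inhibition above about 21% made by adding two undisclosed values, limit read from the data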
# LANA-H2A inh: blocks KSHV LANA binding to histone H2A/H2B. Q9QR71. cell-free LANA-H2A/H2B peptide, fluorescence polarization. inhibition, % (concentration not given with the values). actives 0.6% (n = 320,000); in the data active means inhibition mostly above about 10%, no sharp cut-off; inactive means mostly below about 6.7%
# ALR H2O2 inh: blocks human ALR sulfhydryl oxidase activity. inhibition, % (no concentration beside the values). AID 485317. purified ALR, DTT oxidation, H2O2 HRP-luminol luminescence. actives 3.8% (n = 290,000). P55789;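 active means mean replicate inhibition above about 79%, with every replicate also reaching it, limit read from the data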
# Rtt109 Vps75: blocks Candida albicans Rtt109/Vps75 acetyltransferase activity. purified Rtt109/Vps75, ThioGlo CoA-SH fluorescence, 4 h. inhibition, % at 34.9 µM. actives 0.16% (n = 330,000). AID 540336;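 active means inhibition of at least 50% in every replicate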
# rCAG binder: molecules binding r(CAG) RNA repeats. actives 1.3% (n = 370,000). r(CAG) RNA repeat, TO-PRO-1 dye displacement fluorescence. inhibition, % at 3 µM;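 active means inhibition above the plate cutoff, the mean of all test compounds on that plate plus 3 SD, cut at about 35% in these data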;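 further: 0% = DMSO alone and 100% = 100 µM mitoxantrone as full dye displacement; higher means more dye released from RNA so lower well fluorescence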
# ABHD5-PLIN5 inh: inhibitors of human ABHD5-perilipin-5 interaction; actives 0.78% (n = 360,000); inhibition, % at 4 µM; Q00G26+Q8WTS1; Split G. princeps luciferase complementation, luminescence, 4 h; AID 602281;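 active means inhibition above the mean inhibition across every tested compound plus 3 SD, cut at about 22% in these data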;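 further: 0% = DMSO only wells and the 100% control is not disclosed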
# Numbers without * were called inactive; / = no result shown; + = active, no number. Most compounds without a hit are left out; they make up all but 5.9% or so of the library.
SMILES,PRMT1 inh,LANA-H2A inh,ALR H2O2 inh,Rtt109 Vps75,rCAG binder,ABHD5-PLIN5 inh
COc1cccc(NC(=O)c2oc3ccc(S(=O)(=O)N4CCOCC4)cc3c2C)c1,0,-2,82*,17,3,1
CCCCCCCc1c(C#N)c(N)[nH]c(=S)c1C#N,7,0,96*,/,32,/
CCn1c(/C=C/c2ccc(O)c(O)c2)nc2ccccc2c1=O,4,3,100*,-2,14,7
O=C(NCc1ccccn1)C(=O)NCC(c1ccco1)N1CCN(c2ccc(F)cc2)CC1 (stereo not given),0,-4,98*,-4,-6,-7
C[C@@H]1CN([C@H](C)CO)C(=O)CCCn2cc(nn2)CO[C@H]1CN(C)S(=O)(=O)c1cn(C)cn1,-5,/,/,/,2,/
Oc1ccc(NC(=S)Nc2ccc(F)cc2)cc1,1,-1,98*,-1,-1,-17
Cc1ccc(NC(=S)NNC(=O)Cn2nc([N+](=O)[O-])cc2C)cc1,/,-1,85*,-2,/,-2
O=C(c1ccc2nccnc2c1)N1CCCC(Nc2ccc(F)c(F)c2)C1 (stereo not given),1,2,2,0,-3,-3
CC(=O)NCCc1c(C)n(Cc2ccccc2)c2ccccc12,-3,4,99*,1,-6,5
CC(C)c1ccc(NC2CCCN(C(=O)CC3CCCC3)C2)cc1 (stereo not given),1,-1,79*,2,-8,-3
COc1ccc(-n2c(SCC(=O)Nc3cccc4ccccc34)nnc2-c2ccco2)cc1,1,/,/,/,6,/
Nc1ccc2c(c1)OCCOCCOCCOCCOCCO2,4,6,98*,9,0,2
O=[N+]([O-])c1ccc(NN=Cc2cccc3ccccc23)cc1,3,/,/,-5,6,-1
COC(=O)C1CN(C2CCCC2)CCS(=O)(=O)N1Cc1ccc(C)cc1 (stereo not given),1,/,/,/,2,/
COc1cc2c(cc1OC)-c1cc(Nc3ccc(N(C)C)cc3)nc(=O)n1CC2,1,1,99*,8,7,14
Oc1ccc(N=Nc2ccc(Br)cc2)c(O)c1,-2,-1,99*,6,9,0
COc1ccc(-c2csc(N=C(N)N)n2)cc1,-4,/,98*,6,6,7
NCCSc1c(-c2ccccc2)[nH]c2ccccc12,0,2,97*,2,11,6
O=C(c1ccccc1)n1ccc2ccc(-c3ccc4ccn(C(=O)c5ccccc5)c4c3)cc21,-1,/,/,/,9,/
Cc1cc2nc3ccc(N(C)C)cc3nc2cc1N,70*,0,92*,19,-8,-19
COc1ccc(Cc2nc3ccccc3n2CC(=O)N/N=C/c2ccc(O)cc2)cc1OC,-3,-3,100*,-6,3,2
Cc1oc(-c2ccc(Cl)cc2)nc1CS(=O)CC(=O)NCCCN1CC(C)CC(C)C1 (stereo not given),4,1,13,6,-4,8
CCN1/C(=C2/SC(=S)NC2=O)Sc2ccccc21,3,3,91*,-2,5,2
Cc1c(N=Cc2ccncc2)c(=O)n(-c2ccccc2)n1C,0,-1,24,-1,-2,-5
CN(C)c1ccc(NC(=O)c2cccc(N3C(=O)C4C5C=CC(C5)C4C3=O)c2)cc1 (stereo not given),2,-2,99*,13,-3,-2
SMILES,PRMT1 inh,LANA-H2A inh,ALR H2O2 inh,Rtt109 Vps75,rCAG binder,ABHD5-PLIN5 inh
CCOC(=O)C1CCN(C(=O)Cn2cnc3sc(C)c(S(=O)(=O)N4CCCCC4)c3c2=O)CC1,-1,16*,-1,14,-4,-3
CCc1ccc(-c2nc(CS(=O)CC(=O)NCc3ccco3)c(C)o2)cc1 (stereo not given),9,-2,99*,11,6,11
O=S1(=O)c2c(cccc2N2CCC[C@@H]2CO)O[C@H]2CCN1C2,0,/,/,/,4,/
CCOC(=O)c1[nH]c2ccccc2c1NC(=S)Nc1ccccc1,3,-3,98*,2,4,-14
CC(C)c1ccc(NC2CCCN(C(=O)c3ccccc3-c3ncc[nH]3)C2)cc1 (stereo not given),1,-1,88*,18,-3,-5
CN(C)S(=O)(=O)c1cc(NC(=O)CN2CCN(c3ccc(O)cc3)CC2)ccc1Cl,4,2,100*,1,4,-2
CC(C)(C)OC(=O)N1c2ccccc2[C@]2(N3CCCC3)C[C@H](C(=O)O)N(C(=O)OC(C)(C)C)[C@H]12,0,/,/,/,8,/
Cc1oc(-c2ccccc2Cl)nc1CS(=O)CC(=O)NC1CC1 (stereo not given),11,6,99*,-2,4,-10
Cc1nonc1C(=O)N1CCCC(N2CCN(c3ccc(F)cc3)CC2)C1 (stereo not given),-3,-3,98*,2,-8,8
C[C@@H]1CN([C@@H](C)CO)S(=O)(=O)c2ccc(Br)cc2O[C@@H]1CN(C)Cc1cccnc1,-3,/,/,/,2,-9
COc1cccc(-c2cc(C(C)=O)c3n(c2=O)CCC3)c1OC,-3,/,/,/,1,/
Cc1[nH]c(SCC(=O)Nc2cc(C(N)=O)cc(C(N)=O)c2)nc1Cc1ccccc1,7,-1,97*,4,3,3
O=C(CN1CCN(c2ccc(O)cc2)CC1)Nc1ccc(S(=O)(=O)N2CCCC2)cc1,18,2,88*,2,12,11
COc1ccc(NC(=O)c2cc([N+](=O)[O-])ccc2NC(=O)CNCc2ccccn2)c(OC)c1,25*,-3,/,8,12,-8
CCOc1cc(/C=N/Nc2nc(-c3cccs3)c(NC(C)=O)s2)ccc1O,10,-2,95*,5,16,-10
S=C(c1ccc(OCc2ccccc2)cc1)N1CCCC1,-2,-22,-5,7,-4,1
CSCCC(NS(=O)(=O)Cc1ccccc1)C(=O)NNc1ccccc1 (stereo not given),1,/,/,/,2,6
C/C(=N\NC(=O)CSc1nc(C)cc(C)n1)c1cccs1,9,25*,-1,-6,-2,-10
CCN(CC)c1ccc(NC(=O)CSc2nc3ccccc3c(=O)n2-c2ccc(C)cc2)cc1,-3,/,/,/,13,/
O=C(Nc1ccc(Nc2ccccc2)cc1)c1ccccc1F,-1,2,99*,1,6,0
Cc1ccc(NC(=O)NC(=O)CN2CCN(c3ccc(O)cc3)CC2)c(C)c1,14,9,99*,0,11,4
O=C(Nc1cccc(/C=C/c2ccccn2)c1)c1ccc(-n2cncn2)c([N+](=O)[O-])c1,-2,3,-1,-7,10,-4
Cc1cc(Cl)ccc1C(O)c1ncc(-c2cccc(C(F)(F)F)c2)[nH]1 (stereo not given),2,/,/,/,2,-10
Cc1ccc(C)c(NC(NC(=O)c2cccnc2)C(Cl)(Cl)Cl)c1 (stereo not given),-2,1,-9,15,-4,7
O=C1c2ccccc2-c2onc3ccc(NCc4ccco4)c1c23,/,111*,/,19,/,22*
C=CCn1sc(N)c(C(=O)OCC)c1=S,-1,1,99*,8,3,4
O=c1[nH]c(CO)nc2c1oc1ccccc12,-2,4,-1,-5,4,1
